# From PubChem
# TRPV1 agonist – HTS Assay for Compounds that Act as Agonists of the Vanilloid Receptor 1 | Transient receptor potential cation channel subfamily V member 1 (Homo sapiens), Q8NER1 | TRPV1-expressing cells, Fluo-8 calcium influx, agonist mode | activation, % at 8.33 µM | hit rate 0.19% among 320,000 | AID 540275, 2011; in the data active means activation above about 80%; inconclusive means between about 30% and that limit; further: 0% is about no effect
# Target sequence (Q8NER1 whole entry, looked up): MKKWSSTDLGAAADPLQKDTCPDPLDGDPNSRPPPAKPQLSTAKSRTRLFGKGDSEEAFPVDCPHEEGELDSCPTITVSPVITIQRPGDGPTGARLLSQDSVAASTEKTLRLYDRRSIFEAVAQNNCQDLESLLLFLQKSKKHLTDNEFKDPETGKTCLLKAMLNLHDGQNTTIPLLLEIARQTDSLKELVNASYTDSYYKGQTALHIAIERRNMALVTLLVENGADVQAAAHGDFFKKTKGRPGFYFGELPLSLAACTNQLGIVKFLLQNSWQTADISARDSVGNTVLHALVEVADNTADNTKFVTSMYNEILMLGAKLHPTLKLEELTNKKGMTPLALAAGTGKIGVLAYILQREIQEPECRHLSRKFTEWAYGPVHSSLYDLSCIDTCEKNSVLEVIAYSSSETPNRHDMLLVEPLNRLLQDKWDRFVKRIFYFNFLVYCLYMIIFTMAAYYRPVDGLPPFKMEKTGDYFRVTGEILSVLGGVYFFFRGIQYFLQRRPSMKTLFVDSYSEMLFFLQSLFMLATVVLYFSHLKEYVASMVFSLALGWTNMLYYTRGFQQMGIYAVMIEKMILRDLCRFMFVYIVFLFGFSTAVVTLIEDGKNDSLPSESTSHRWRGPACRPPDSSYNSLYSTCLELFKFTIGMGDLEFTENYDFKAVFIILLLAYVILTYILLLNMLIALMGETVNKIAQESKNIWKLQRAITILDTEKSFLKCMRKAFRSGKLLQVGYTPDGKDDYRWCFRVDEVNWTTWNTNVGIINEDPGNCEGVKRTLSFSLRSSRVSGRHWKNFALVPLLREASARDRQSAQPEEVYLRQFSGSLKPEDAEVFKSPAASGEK
#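 Fluo-8 calcium influx in TRPV1-expressing cells, kinetic read (ex 480/em 520 nm). Compound added and read 3 min for agonist activity, followed by capsaicin at EC20 final and 2 min further read for enhancement.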
# uPA generation – qHTS for Inhibitors of Cell Surface uPA Generation. Potency, µM (top dose mostly 38.3 µM), for inactives: at the highest dose activity change, negative = inhibition, hits mostly inhibitors. AID 540303, 2011. hit rate 0.31% among 330,000. cell surface uPA generation assay, qHTS; active means well fitted inhibition curve with a large enough effect; inconclusive means small, poorly fitted or top-dose-only effect; inactive means no such curve, though single readings can be large or run the other way; tested in mouse RAW 264.7 cells; further: potency means the concentration at half of the fitted maximal effect; on the % scale 0 is the no-effect control and ±100 the full control effect; nearly all actives have a fitted effect of over 55% in size
# TRPV1 PAM – HTS Assay for Compounds that Act as Potentiators of the Vanilloid Receptor 1 | Transient receptor potential cation channel subfamily V member 1 (Homo sapiens), Q8NER1 | TRPV1-expressing cells, Fluo-8 calcium influx, capsaicin EC20 potentiation | potentiation, % at 8.33 µM | hit rate 0.02% among 320,000; in the data active means potentiation above about 80%; inconclusive means between about 30% and that limit; further: 0% is about no effect
#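 Fluo-8 calcium influx in TRPV1-expressing cells, kinetic read (ex 480/em 520 nm). Compound added and read 3 min for agonist activity, followed by capsaicin at EC20 final and 2 min further read for enhancement.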
# RORgamma inh – qHTS for inhibitors of ROR gamma transcriptional activity; Potency, µM (top dose mostly 53.6 µM), without a hit: at the highest dose activity change, negative = inhibition, actives largely listed as inhibitors; Nuclear receptor ROR-gamma (Mus musculus), P51450; Drosophila S2 Gal4-RORgamma UAS-luciferase reporter, 20 h; AID 2551, 2010; hit rate 5.4% among 310,000; further: potency means the concentration at half of the fitted maximal effect; on the % scale 0 is the no-effect control and ±100 the full control effect; nearly all actives have a fitted effect of over 60% in size
#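 Drosophila Schneider cells stably carrying a metallothionein-driven Gal4 DBD–ROR gamma fusion and a UAS-Photinus luciferase reporter were exposed to compound for 1 hr, then induced with copper sulfate (700 uM final) for 20 hr at ambient temperature before luminescence reading.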
# VP16 counter – VP16 counterscreen qHTS for inhibitors of ROR gamma transcriptional activity; Drosophila S2 Gal4-VP16 UAS-luciferase, luminescence, 20 h; Potency, µM (series often up to 53.6 µM), inactives show top-dose activity, negative = inhibition, hits mostly inhibitors; hit rate 3.5% among 310,000;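 further: Gal4-VP16 expression switched on by copper sulfate through the metallothionein promoter; potency means the concentration at half of the fitted maximal effect; on the % scale 0 is the no-effect control and ±100 the full control effect; nearly all actives have a fitted effect of over 50% in size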
# Starred values were filed as active, the others as inactive; ? = inconclusive; / = no result shown; [ ] = another dose, or the depositor's remark. Rows were chosen to be rich in hits. Some 5.8% of all compounds tested hit in one or more screens of this group. Unless noted, the call rests on the fitted dose curve; in most records, active means well fitted curve in the direction sought with a large enough effect; inconclusive means small, poorly fitted or top-dose-only effect, or another doubt; inactive means no such curve, though single readings can be large; an effect the other way counts as inactive or inconclusive.
SMILES,TRPV1 agonist,uPA generation,TRPV1 PAM,RORgamma inh,VP16 counter
COc1cc2c(cc1NC(=O)Nc1ccccc1)oc1ccccc12,15,12%,-6,?,-11%
Cc1ccc2c(c1)Oc1ccc([N+](=O)[O-])cc1C(=O)N2,0,0%,-7,-5%,5%
C/C(=N\N=C(/C)c1cccc(N)c1)c1cccc(N)c1,/,1%,/,/,/
CCOc1ccc(C(=O)N/N=C(\c2ccccc2)c2ccccn2)cc1,?,-10%,25,0.2µM*,0.056µM*
CC[C@H](C)[C@H](NC(=O)[C@H](Cc1ccc(O)cc1)NC(=O)[C@H](Cc1cnc[nH]1)NC(=O)[C@H](CCCNC(=N)N)NC(=O)[C@H](CC(C)C)NC(=O)[C@H](C)NC(=O)[C@H](CO)NC(=O)[C@H](Cc1ccc(O)cc1)NC(=O)[C@H](Cc1ccc(O)cc1)NC(=O)[C@H](CCCNC(=N)N)NC(=O)[C@H](C)NC(=O)[C@H](CC(C)C)NC(=O)[C@H](CC(=O)O)NC(=O)[C@H](CCC(=O)O)NC(=O)[C@H](C)NC(=O)[C@@H]1CCCN1C(=O)[C@H](C)NC(=O)[C@H](CC(=O)O)NC(=O)[C@H](CCC(=O)O)NC(=O)CNC(=O)[C@@H]1CCCN1C(=O)[C@H](CC(N)=O)NC(=O)[C@H](CC(=O)O)NC(=O)[C@@H]1CCCN1C(=O)[C@H](CCCCN)NC(=O)[C@H](CO)NC(=O)[C@@H]1CCCN1C(=O)[C@@H](N)Cc1ccc(O)cc1)C(=O)N[C@@H](CC(N)=O)C(=O)N[C@@H](CC(C)C)C(=O)N[C@@H](CC(C)C)C(=O)N[C@H](C(=O)N[C@@H](CCCNC(=N)N)C(=O)N1CCC[C@H]1C(=O)N[C@@H](CCCNC(=N)N)C(=O)N[C@@H](Cc1ccc(O)cc1)C(N)=O)[C@@H](C)O,/,/,/,7%,-4%
CC(C)C[C@H](NC(=O)c1[nH]cnc1C(=O)N[C@@H](C)C(=O)OC(C)(C)C)C(=O)OC(C)(C)C,?,?,-7,6.3µM*,?
COc1ccc(C/C(N)=N/OC(=O)c2cccc([N+](=O)[O-])c2)cc1,4,-1%,1,2%,-28%
C[C@H](NC(=O)[C@@H](Cc1c[nH]c2ccccc12)NC(=O)[C@@H](N)Cc1cnc[nH]1)C(=O)N[C@@H](Cc1c[nH]c2ccccc12)C(=O)N[C@H](Cc1ccccc1)C(=O)N[C@@H](CCCCN)C(N)=O,/,/,/,-13%,6%
CCCc1nc2ccccc2c(=O)n1/N=C/c1ccc(O)cc1,22,-2%,-24,25%,-12%
O=C(O)CCCn1cc(NC(=O)c2sc3ccccc3c2Cl)cn1,0,-6%,-2,14µM*,5µM*
CCC(C)NC(=O)CSc1ccc(S(=O)(=O)N2CCN(Cc3ccccc3)CC2)cn1 (stereo unspecified),22,-8%,-20,/,/
O=C(NCc1cccnc1)NC1(C(F)(F)F)Oc2ccccc2O1,0,-13%,8,10µM*,?
COCCCNC(=S)N1CCC(C(=O)c2ccc(Cl)cc2)CC1,0,1%,-17,17%,5%
COC(=O)c1c[nH]c(=S)n1Cc1ccccc1,/,-4%,/,/,/
COc1cccc(-c2nccc(N(C)Cc3ccco3)n2)c1,/,/,/,?,-24%
Fc1ccccc1NC(=S)Nc1ccc(Br)cc1,-2,0%,9,11µM*,?
Cc1ccc(Cn2cccc2C2=NC(C)CO2)cc1 (stereo unspecified),13,1%,-13,18µM*,-7%
COC(=O)c1sc(N)c(C(=O)OC)c1Cn1ncc(Cl)c(Cl)c1=O,20,-9%,-29,?,13µM*
COC(=O)[C@@]1(Cc2ccc(OC)cc2)[C@H]2c3cc(C(=O)N(C)C)n(CCc4ccc(O)c(OC)c4)c3C[C@H]2CN1C(=O)c1ccccc1,/,/,/,-6%,6%
C=CCNC(=O)NC(=O)COC(=O)/C=C/c1cccc([N+](=O)[O-])c1,0,2%,-1,-12%,-5%
Cc1ccc(-n2c(Cc3cccc4ccccc34)n[nH]c2=S)c(C)c1,3,-15%,7,1.1µM*,?
Cc1cccc(C(=O)OCC(=O)Nc2c(C)n(C)n(-c3ccccc3)c2=O)c1O,/,3%,/,/,/
CCc1cc(-c2n[nH]c(C)c2-c2ccccc2Cl)c(O)cc1OC,-1,-20%,12,?,?
COc1ccc(-c2nc3cnc(N4CCNCC4)nc3n(C3CC3)c2=O)cc1,/,/,/,-21%,3%
Cn1c(/C=C/c2cccc([N+](=O)[O-])c2)c([N+](=O)[O-])c(=O)n(C)c1=O,-6,-10%,?,16µM*,?
SMILES,TRPV1 agonist,uPA generation,TRPV1 PAM,RORgamma inh,VP16 counter
O=C(NCc1n[nH]c(=S)n1Cc1ccccc1)c1ccccc1,-3,2%,?,?,4%
CCNC(=S)NNC(=O)c1ccccc1OC(F)F,3,/,-8,4µM*,?
C[C@H](NC(=O)c1nc[nH]c1C(=O)N[C@@H](Cc1ccccc1)C(=O)OCc1ccccc1)C(=O)OCc1ccccc1,29,-5%,-8,11µM*,?
COc1ccc(-c2nc3cnc(OC)nc3n(C[C@H]3CCCO3)c2=O)cc1,/,/,/,-14%,-1%
CCOc1cc(/C=C2\CCCc3c2nc2ccccc2c3C(=O)O)ccc1OC,81*,-5%,-6,-14%,17%
COc1ccc(N2C(=O)C3[C@@H](C2=O)C2(Cl)C(Cl)=C(Cl)C3(Cl)C2(OC)OC)cc1 (stereo partly specified),11,-1%,-2,2%,5%
CC1CCCN(c2ccc(C(=O)Nc3cccnc3)cc2[N+](=O)[O-])C1 (stereo unspecified),87*,/,-3,?,-10%
Cc1nc(NC(=O)/C=C/c2ccccc2)sc1C(=O)Nc1ccc(Cl)cc1,/,2%,/,-38%,?
Cc1ccc(C(=O)N/N=C/c2ccc(-c3cccc(Cl)c3)o2)cn1,/,-8%,/,5µM*,7.1µM*
O=C(Nc1nnc(-c2ccccc2)o1)c1cc(Cl)sc1Cl,-11,0%,19,2.2µM*,1.3µM*
CCc1ccc(C(=O)/C=C/c2cnn(C)c2C)s1,?,-5%,-8,5.6µM*,8.9µM*
CCc1ccc(C(N)=S)cc1,2,0%,4,11µM*,-17%
COc1ccc(NC(=S)NC(=O)c2ccccc2)cn1,15,-23%,-4,/,/
CC(NC(=O)C(=O)NN=C1CCCC1)c1ccccc1 (stereo unspecified),1,1%,2,-4%,1%
Cc1cc(SCC#N)n2nc(C)c(-c3ccccc3)c2n1,-5,-5%,1,1.3µM*,2.5µM*
O=c1[nH]c(=O)n([C@@H]2O[C@H](CO)[C@@H](O)[C@H]2O)cc1F,/,/,/,7%,-18%
COC(=O)c1cn[nH]c1NC(=S)Nc1ccc(Cl)c(Cl)c1,2,/,-5,?,?
COc1ccc(-c2nnc3n2N=C(c2cc(OC)ccc2OC)CS3)cc1,/,/,/,18%,-6%
C=CCN1C(=O)C(C)(C)N(C(C)=O)c2ccccc21,0,-11%,-8,-4%,2%
Cc1cc(NC2CCCC2)n2ncc(-c3ccccc3)c2n1,1,-12%,21,7.1µM*,8.9µM*
FC(F)(F)c1cccc(NC(=S)N2CCN(c3cccc(C(F)(F)F)c3)CC2)c1,22,-1%,-12,11µM*,-21%
COc1ccccc1C(=O)NNC(=S)NC(=O)c1sc2ccccc2c1Cl,8,-7%,-6,13µM*,13µM*
Cc1cc(NCCN2CCOCC2)n2ncc(-c3ccccc3)c2n1,3,-7%,-3,3.5µM*,10µM*
COc1ccc(CN(Cc2cccn2C)S(=O)(=O)c2cccc(C(F)(F)F)c2)cc1,14,-7%,6,7%,2%
CCOc1ccc(-c2[nH]ncc2Oc2cccc(OC)c2)c(O)c1,0,1%,18,11µM*,?
